{
  "source": "PubChem BioAssay (Tox21)",
  "note": "Records with an inconclusive call do not appear. Where a call stands in place of a potency, no number is given. Calls of active or inactive are those of the source. Calls come from the whole dose curve; as a rule, active = well fitted curve in the direction sought with a large enough effect in the repeat runs; inconclusive = weak or mixed curves; inactive = no such curve, though single readings can be large; an effect the other way counts as inactive or inconclusive. Note: nearly all actives have a fitted effect of over 50% in size. Potency is the fitted concentration of half-maximal effect.",
  "data": [
    {"target": "Voltage-gated inwardly rectifying potassium channel KCNH2 (Homo sapiens) (UniProt Q12809)", "sequence (Q12809 whole entry, looked up)": "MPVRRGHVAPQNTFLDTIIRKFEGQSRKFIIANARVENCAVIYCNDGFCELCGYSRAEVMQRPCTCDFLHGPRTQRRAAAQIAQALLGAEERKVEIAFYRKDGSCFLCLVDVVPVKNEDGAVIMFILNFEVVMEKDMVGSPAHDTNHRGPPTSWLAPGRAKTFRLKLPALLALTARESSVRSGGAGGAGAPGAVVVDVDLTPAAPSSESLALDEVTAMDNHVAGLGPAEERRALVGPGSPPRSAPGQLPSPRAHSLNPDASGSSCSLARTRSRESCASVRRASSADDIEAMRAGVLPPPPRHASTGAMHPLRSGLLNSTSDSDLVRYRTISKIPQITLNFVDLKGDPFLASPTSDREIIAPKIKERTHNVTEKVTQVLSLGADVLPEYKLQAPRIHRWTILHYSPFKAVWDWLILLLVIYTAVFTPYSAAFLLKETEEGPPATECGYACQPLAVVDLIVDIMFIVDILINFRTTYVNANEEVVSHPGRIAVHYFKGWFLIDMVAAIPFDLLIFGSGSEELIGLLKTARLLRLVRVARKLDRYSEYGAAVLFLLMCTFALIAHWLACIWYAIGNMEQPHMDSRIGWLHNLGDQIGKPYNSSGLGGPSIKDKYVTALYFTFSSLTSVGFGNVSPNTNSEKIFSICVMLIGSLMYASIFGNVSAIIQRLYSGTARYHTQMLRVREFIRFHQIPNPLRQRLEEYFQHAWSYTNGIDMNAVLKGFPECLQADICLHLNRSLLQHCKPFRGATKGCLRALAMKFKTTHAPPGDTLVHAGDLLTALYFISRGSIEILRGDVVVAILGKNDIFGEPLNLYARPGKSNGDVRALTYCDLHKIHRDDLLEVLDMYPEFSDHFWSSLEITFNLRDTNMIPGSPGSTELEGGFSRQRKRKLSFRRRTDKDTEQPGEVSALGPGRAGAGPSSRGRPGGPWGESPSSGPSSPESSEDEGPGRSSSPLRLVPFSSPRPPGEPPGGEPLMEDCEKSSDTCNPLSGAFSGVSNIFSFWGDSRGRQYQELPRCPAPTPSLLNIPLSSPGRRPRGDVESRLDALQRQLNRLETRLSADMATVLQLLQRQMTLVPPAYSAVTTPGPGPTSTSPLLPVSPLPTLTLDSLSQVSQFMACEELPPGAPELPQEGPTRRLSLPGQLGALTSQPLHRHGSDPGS", "experiment": "Human Ether-a-go-go-Related Gene (hERG) channel small molecule antagonists: fluorescence cell-based qHTS assay (AID 1671200);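 for activity change, negative = inhibition: hERG-expressing U2OS cells given a thallium stimulus after FluxOR II dye loading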", "settings": "hERG-U2OS cells, FluxOR thallium flux fluorescence; series mostly up to 76.8 µM", "procedure,_shortened": "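U2OS cells expressing the channel were plated at 1000 cells/well, incubated overnight at 37 C, then loaded with FluxOR II thallium-sensitive dye for 1 h at room temperature in the dark, with a further 10 min at room temperature before stimulation.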", "values": [
      {"compound": "C=CC(=O)OCCOCCOCCOCCOC(=O)C=C", "Potency": "inactive"},
      {"compound": "Cc1cccc(C)c1NC(=O)CN(CC(=O)O)CC(=O)O", "Potency": "inactive"},
      {"compound": "Cc1ccc(C(=O)Oc2ccc(C(O)CNC(C)(C)C)cc2OC(=O)c2ccc(C)cc2)cc1", "note": "(centres undefined)", "Potency": "6.74 µM (active)"},
      {"compound": "O=CC1CC=CCC1", "note": "(centres undefined)", "Potency": "inactive"},
      {"compound": "CCOC(=O)c1cccnc1", "Potency": "inactive"},
      {"compound": "NCc1ccccc1Sc1ccccc1CO", "Potency": "inactive"},
      {"compound": "CCCCCCCCCOS(=O)(=O)O", "Potency": "inactive"},
      {"compound": "C#Cc1cccc(Nc2ncnc3cc(OCCOC)c(OCCOC)cc23)c1", "Potency": "inactive"},
      {"compound": "COc1cccc(N(C)C(=S)Oc2ccc3c(c2)CCCC3)n1", "Potency": "inactive"},
      {"compound": "CCCCOC(=O)CCCCCCCC(=O)OCCCC", "Potency": "inactive"},
      {"compound": "O=C(O)CC(=O)C(=O)O", "Potency": "inactive"},
      {"compound": "O=C1C(O)=C(O)C(=O)C(O)=C1O", "Potency": "inactive"},
      {"compound": "ClCCOCCOCCCl", "Potency": "inactive"},
      {"compound": "Nc1ccccc1S(=O)(=O)c1ccccc1", "Potency": "inactive"},
      {"compound": "CC1=CC[C@H](C(C)C)C=C1", "Potency": "inactive"},
      {"compound": "COS(=O)(=O)C(F)(F)F", "Potency": "inactive"},
      {"compound": "CC(C)C[C@H]1C(=O)N2CCC[C@H]2[C@]2(O)O[C@](NC(=O)[C@@H]3C=C4c5cccc6[nH]c(Br)c(c56)C[C@H]4N(C)C3)(C(C)C)C(=O)N12", "Potency": "inactive"},
      {"compound": "C/C=C/C(=O)CC", "activity change, negative = inhibition": "2.39% [at 15.8 µM] (inactive)"},
      {"compound": "Cc1ncc(CO)c(C=O)c1O", "Potency": "inactive"},
      {"compound": "OCc1cc(C(O)CNCCCCCCOCCCCc2ccccc2)ccc1O", "note": "(centres undefined)", "Potency": "2.68 µM (active)"},
      {"compound": "CCCCCCCC#N", "Potency": "inactive"},
      {"compound": "C=C1[C@H]2CC[C@@H]3[C@H]2C(C)(C)CCC[C@]13C", "Potency": "inactive"},
      {"compound": "CC(CC=O)c1ccccc1", "note": "(centres undefined)", "Potency": "inactive"},
      {"compound": "CC1=CCCC(C)(C)C12CCC(C)O2", "note": "(centres undefined)", "Potency": "inactive"},
      {"compound": "CN(C)c1ccc(/C=C/c2ccc([N+](=O)[O-])cc2)cc1", "activity change, negative = inhibition": "3.51% [at 6.97 µM] (inactive)"},
      {"compound": "CCCCCCCCCCCCN1CCCCCC1=O", "Potency": "inactive"}
    ]},
    {"target": "Cytochrome P450 3A4 (Homo sapiens) (UniProt P08684)", "sequence (P08684 whole entry, looked up)": "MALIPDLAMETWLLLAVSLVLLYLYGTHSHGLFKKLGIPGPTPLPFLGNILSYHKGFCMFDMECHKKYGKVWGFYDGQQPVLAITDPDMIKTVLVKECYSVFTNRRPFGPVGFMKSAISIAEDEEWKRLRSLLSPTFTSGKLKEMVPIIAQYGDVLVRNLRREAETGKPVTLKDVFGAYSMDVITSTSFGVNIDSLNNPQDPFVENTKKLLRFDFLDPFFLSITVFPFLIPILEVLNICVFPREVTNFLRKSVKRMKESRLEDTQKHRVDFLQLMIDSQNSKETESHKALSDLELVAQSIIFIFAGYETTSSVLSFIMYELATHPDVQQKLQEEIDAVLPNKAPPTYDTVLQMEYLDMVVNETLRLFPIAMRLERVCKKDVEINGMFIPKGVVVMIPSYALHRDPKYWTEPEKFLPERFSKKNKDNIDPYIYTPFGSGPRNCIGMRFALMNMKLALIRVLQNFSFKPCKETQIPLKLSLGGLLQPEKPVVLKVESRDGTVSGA", "experiment": "Cytochrome P450 Family 3 Subfamily A Member 4 (CYP3A4) small molecule antagonists: luciferase reporter qHTS assay (AID 1671201)", "settings": "P450-Glo CYP3A4 enzyme, luciferin luminescence, 1 h; series mostly up to 115 µM", "procedure,_shortened": "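P450-Glo CYP3A4 system with proluciferin substrate; compounds preincubated 10 min RT with enzyme-substrate mix, then NADPH regeneration added for 1 h RT. Detection reagent 20 min, luminescence read as relative luminescence units.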", "values": [
      {"compound": "CC(C)=CCC/C(C)=C/CC/C(C)=C/CO", "Potency": "25.2 µM (active)"},
      {"compound": "Cc1cccc(C)c1NC(=O)CN(CC(=O)O)CC(=O)O", "Potency": "inactive"},
      {"compound": "O=C(NCC1CN(c2ccc(N3CCOCC3=O)cc2)C(=O)O1)c1ccc(Cl)s1", "note": "(centres undefined)", "Potency": "inactive"},
      {"compound": "CC[N+]1(CC)CCC(=C(c2ccccc2)c2ccccc2)C1C", "note": "(centres undefined)", "Potency": "inactive"},
      {"compound": "CCOC(=O)c1cccnc1", "Potency": "inactive"},
      {"compound": "COc1ccc(S(=O)(=O)N2C(=O)[C@@](c3ccccc3OC)(N3C[C@H](O)C[C@H]3C(=O)N(C)C)c3cc(Cl)ccc32)c(OC)c1", "Potency": "0.0894 µM (active)"},
      {"compound": "CCCCCC[C@@H](O)C/C=C\\CCCCCCCC(=O)OC", "Potency": "inactive"},
      {"compound": "CCCCCCCN", "Potency": "inactive"},
      {"compound": "CCCCCCCCCOS(=O)(=O)O", "Potency": "inactive"},
      {"compound": "CCCCOC(=O)CCCCCCCC(=O)OCCCC", "Potency": "inactive"},
      {"compound": "O=C(O)CC(=O)C(=O)O", "Potency": "inactive"},
      {"compound": "O=C(O)c1ccco1", "Potency": "inactive"},
      {"compound": "O=C1C(O)=C(O)C(=O)C(O)=C1O", "Potency": "inactive"},
      {"compound": "OCCNCc1ccccc1", "Potency": "inactive"},
      {"compound": "ClCCOCCOCCCl", "Potency": "inactive"},
      {"compound": "CC1=CC[C@H](C(C)C)C=C1", "Potency": "28.3 µM (active)"},
      {"compound": "COC(=O)c1ccc(I)cc1S(=O)(=O)NC(=O)Nc1nc(C)nc(OC)n1", "Potency": "inactive"},
      {"compound": "COS(=O)(=O)C(F)(F)F", "Potency": "inactive"},
      {"compound": "CCOCC(O)COc1ccc(NC(=O)CC[S+](C)C)cc1", "note": "(centres undefined)", "Potency": "inactive"},
      {"compound": "Cc1ncc(CO)c(C=O)c1O", "Potency": "inactive"},
      {"compound": "CCN(CC)CCNC(=O)c1cc(Br)c(N)cc1OC", "Potency": "inactive"},
      {"compound": "COCC(C)OC(C)=O", "note": "(centres undefined)", "Potency": "inactive"},
      {"compound": "CCCCCCCC#N", "Potency": "inactive"},
      {"compound": "C=C1[C@H]2CC[C@@H]3[C@H]2C(C)(C)CCC[C@]13C", "Potency": "inactive"},
      {"compound": "CC(CC=O)c1ccccc1", "note": "(centres undefined)", "Potency": "20 µM (active)"},
      {"compound": "CC1=CCCC(C)(C)C12CCC(C)O2", "note": "(centres undefined)", "Potency": "79.6 µM (active)"},
      {"compound": "CN(C)c1ccc(/C=C/c2ccc([N+](=O)[O-])cc2)cc1", "activity change, negative = inhibition": "3.87% [at 10.5 µM] (inactive)"},
      {"compound": "CCCCCCCCCCCCN1CCCCCC1=O", "Potency": "inactive"}
    ]}
  ]
}
